Bioassay records as filed in PubChem BioAssay.
IMPase inh – qHTS Assay for Identifying the Cell-Membrane Permeable IMPase Inhibitors; inhibition (IP1 accumulation), % at 46.1 µM; 120,000 tested, under 10 active; CHO-M1 cells, IP1 accumulation, HTRF TR-FRET ratio; Inositol monophosphatase 1 (Rattus norvegicus), P97697; active means well fitted curve in the direction sought with a large enough effect in the signal ratio, not every such curve was filed as active; inconclusive means small, poorly fitted or top-dose-only effect, or a change in a side signal; inactive means no such curve, though single readings can be large or run the other way; the % refers to the signal ratio;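 further: cells stimulated with carbachol in lithium chloride buffer; higher means more IMPase inhibition seen as more IP1 and lower FRET ratio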
Target sequence (P97697 whole entry, looked up): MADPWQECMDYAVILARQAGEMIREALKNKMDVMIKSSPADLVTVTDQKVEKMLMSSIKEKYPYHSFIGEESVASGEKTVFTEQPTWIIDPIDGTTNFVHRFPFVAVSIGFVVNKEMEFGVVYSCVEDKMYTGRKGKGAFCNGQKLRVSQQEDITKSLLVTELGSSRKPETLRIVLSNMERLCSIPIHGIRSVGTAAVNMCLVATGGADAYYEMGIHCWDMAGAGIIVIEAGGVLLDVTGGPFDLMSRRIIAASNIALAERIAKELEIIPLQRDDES
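CHO-M1, 2000 cells/well, cultured 16–30 h; cpd up to 46 uM; carbachol (50 uM solution, stimulation buffer w/ 50 mM LiCl, pH 7.4), 30 min 37C; IP-One TR-FRET, 10 min RT; Ex 320/Em 665, 620; Hill-fit AC50.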
PNC inhibitor – High Content Assay for Compounds that inhibit the Assembly of the Perinucleolar Compartment. PC3M PTB-GFP, PNC prevalence imaging, 16 h; active compounds read low. activity change (PNC), negative = inhibition, % at 10 µM. hit rate 3.1% among 140,000;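 active means readout at or below -70, meaning at least 70% loss of cells showing the perinucleolar compartment, a nuclear body marking cancer cells; inconclusive means readout between -30 and a set limit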
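Read-out is percentage of cells bearing a perinucleolar compartment, from automated 20x imaging of fixed, Hoechst-stained PC3M PTB-GFP cells. Cells were seeded 4 h, then exposed 16 h to compound (23 nl of library stock) in duplicate plates.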
LMNA splice mod – qHTS Assay for Modulators of Lamin A Splicing; HeLa LMNA splicing GFP/RFP minigene ratio, 48 h; Potency, µM (doses to about 46.1 µM), most hits filed as inhibitors; hit rate 0.01% among 200,000; active means well fitted inhibition curve with a large enough effect in the signal ratio, with a control signal flat, not every such curve was filed as active; inconclusive means small, poorly fitted or top-dose-only effect, or effect the other way, or a change in a side signal; the % refers to the signal ratio
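S3 HeLa stable clones carrying a lamin A-EGFP splicing minigene plus DsRed2 were seeded at 600 cells/well in Opti-MEM with 2% FBS, pin-dosed and incubated 48 h at 37°C. Acumen cytometry (488 nm) gave the GFP/RFP total-intensity ratio.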
A number is an active result; [ ] = another dose, or the depositor's remark. This excerpt belongs to a sample that is enriched for hits.

Cc1occc1-c1n[nH]c(=S)n1CC(C)C was read as IMPase inh inactive, PNC inhibitor -93.5 and LMNA splice mod inactive.
`OCc1cnc(SCc2cccc(F)c2)n1Cc1ccc(F)cc1` gave LMNA splice mod inactive.
For O=C(c1ccc([N+](=O)[O-])c(CS(=O)(=O)c2ccc(Cl)cc2)c1)N1CCCCC1 the results were LMNA splice mod inactive[9.22 µM].
For CCCC(=O)Nc1cccc(-c2nc3cc(C)c(C)cc3o2)c1 the results were IMPase inh inactive, PNC inhibitor inactive and LMNA splice mod inactive.
Screening Cc1ccc(C(=O)N/C(=C\c2ccc(F)cc2)C(=O)NCc2ccncc2)cc1 returned IMPase inh inactive, PNC inhibitor -119 and LMNA splice mod inactive.
O=C(O)CCCCn1c(SCC(=O)Nc2ccccc2C(F)(F)F)nc2ccsc2c1=O was read as PNC inhibitor -113 and LMNA splice mod inconclusive.
Screening CC(C)CC(OC(=O)c1cccs1)C(=O)NCc1ccco1 (stereo not given) returned IMPase inh inactive, PNC inhibitor inactive and LMNA splice mod inactive.
O=C(NC1CCCCC1)C1Cc2ccccc2CN1S(=O)(=O)c1ccc(F)cc1 (stereo not given) was read as IMPase inh inactive, PNC inhibitor -100 and LMNA splice mod inactive.
Screening COc1ccc(CCC(N)=O)cc1OC returned IMPase inh inactive, PNC inhibitor inconclusive and LMNA splice mod inactive.
Screening COc1ccc(C(=O)Nc2ccc(N(C)Cc3ccccc3)c(C(=O)O)c2)cc1 returned LMNA splice mod inactive.
For COc1ccc(-c2noc(-c3ccccc3F)n2)cc1 the results were IMPase inh inactive, PNC inhibitor inactive and LMNA splice mod inactive.
Screening O=C(O)/C=C/C(=O)Nc1ccccc1-c1ccccc1 returned IMPase inh inactive, PNC inhibitor -108.8 and LMNA splice mod inactive[0.0737 µM].
`CN(C)c1ncc(C(=O)NCc2ccccc2Cl)cn1` gave LMNA splice mod inactive.
For O=C(Nc1ccc(S(=O)(=O)NC2CCCCC2)cc1)c1ccco1 the results were IMPase inh inactive, PNC inhibitor -100 and LMNA splice mod inconclusive.
For Cc1nc(-c2cccc(NC(=O)Nc3ccc([N+](=O)[O-])cc3)c2)no1 the results were LMNA splice mod inactive.
For COc1ccccc1CC(=O)NCC(c1ccco1)N1CCCCC1 (stereo not given) the results were LMNA splice mod inactive.
Screening CCn1c(=O)c2sccc2n2c(CCCC(=O)N3CCN(c4cccc(Cl)c4)CC3)nnc12 returned LMNA splice mod inactive.
Screening Cc1c(C(=O)Nc2ccc3c4c(cccc24)CC3)cccc1[N+](=O)[O-] returned PNC inhibitor inactive and LMNA splice mod inactive.
`CC(=O)N1CC=C2C(C#N)=C(N)C(C#N)(C#N)[C@H](c3ccoc3)[C@H]2C1` gave IMPase inh inactive, PNC inhibitor inconclusive and LMNA splice mod inactive.
Screening Cc1cccc2sc(NNC(=O)c3ccc(S(=O)(=O)N4CC(C)CC(C)C4)cc3)nc12 (stereo not given) returned PNC inhibitor inactive and LMNA splice mod 18µM.
COc1cc(-c2cc3n(C)c(C)c(CCC(=O)NCc4ccccc4)c(=O)n3n2)cc(OC)c1OC was read as LMNA splice mod inactive.
`O=C(NC1CCCCCCC1)c1ccccc1-c1ccccc1` gave PNC inhibitor -113 and LMNA splice mod inconclusive.
`Cc1ccc(C(=O)c2oc3ccccc3c2NC(=O)COc2ccc(C(C)(C)C)cc2)cc1` gave IMPase inh inactive.
Screening Cc1cc(C)n2c(SCc3ccccc3Cl)nnc2n1 returned IMPase inh inactive, PNC inhibitor inactive and LMNA splice mod inactive.
`COCCn1c(C)cc(O)c(C(c2cccc(F)c2)N2CCN(c3ccccc3)CC2)c1=O` (stereo not given) gave LMNA splice mod inactive.
For c1ccc(NCc2nnc3n2CCCCC3)cc1 the results were IMPase inh inactive, PNC inhibitor inactive and LMNA splice mod inactive.
Screening Cc1c(C(=O)OCc2ccccc2)[nH]c2c1C(=O)CC(c1ccco1)C2 (stereo not given) returned IMPase inh inactive, PNC inhibitor -82 and LMNA splice mod inconclusive.
`CC(C)N(Cc1nc(-c2ccccc2)no1)C(=O)Cc1ccccc1` gave IMPase inh inactive, PNC inhibitor inconclusive and LMNA splice mod inactive.
Screening CCOP(=O)(OCC)C(NC(=O)Nc1cccc(Cl)c1)C(N)=O (stereo not given) returned IMPase inh inactive, PNC inhibitor inactive and LMNA splice mod inconclusive.
Oc1c(C(c2cccc(Cl)c2)N2CCOCC2)sc2nc(-c3ccco3)nn12 (stereo not given) was read as LMNA splice mod inactive.
For O=C(Oc1cccc2c(OC(=O)N3CCCC3)cccc12)N1CCCC1 the results were IMPase inh inactive, PNC inhibitor -100 and LMNA splice mod inactive.
CC1CCc2c(sc(NC(=O)CN3CCN(C(=O)c4ccco4)CC3)c2C#N)C1 (stereo not given) was read as IMPase inh inactive, PNC inhibitor -117 and LMNA splice mod inconclusive.
COC(=O)CSc1nnc(CNC(=O)c2ccccc2OC)n1C was read as IMPase inh inconclusive, PNC inhibitor -88 and LMNA splice mod inactive.
For CCOC(=O)c1oc2ccccc2c1CN1CCN(C(=O)c2ccccc2)CC1 the results were IMPase inh inactive, PNC inhibitor -109.4 and LMNA splice mod inconclusive.
Screening COc1ccc(-c2nn3c(-c4ccccc4C)nnc3c3ccccc23)cc1 returned IMPase inh inactive.
`Oc1ccc(Br)cc1C=Nc1ccc2c3c(cccc13)CC2` gave PNC inhibitor -98 and LMNA splice mod inactive.
`CCOC(=O)c1ccc(N=C2C(=S)N(c3ccc(C(=O)OCC)cc3)C(=N)N2/N=C/c2ccccc2)cc1` gave IMPase inh inactive, PNC inhibitor -86 and LMNA splice mod inactive.
`Cc1cccc(NC(=O)c2cc(S(=O)(=O)N3CCc4ccccc43)ccc2F)c1C` gave LMNA splice mod inactive.
`O=C(NCc1ccc2c(c1)OCO2)C12CN(Cc3ccccc3)CC1C(c1cccc([N+](=O)[O-])c1)=NO2` (stereo not given) gave IMPase inh inactive, PNC inhibitor -86.7 and LMNA splice mod inactive.
For O=C(O)CCSc1nc2ccccc2s1 the results were IMPase inh inactive, PNC inhibitor inconclusive and LMNA splice mod inactive.
Screening NNC(=O)c1ccc(Cn2cc(Cl)cn2)cc1 returned PNC inhibitor inactive and LMNA splice mod inactive.
Clc1ccc(Nc2ccccc2)nn1 was read as LMNA splice mod inactive.
COc1ccccc1CNS(=O)(=O)c1ccc(N2CCCCS2(=O)=O)cc1 was read as LMNA splice mod inactive.
For Nc1cc(Br)c(N)c(Br)c1 the results were IMPase inh inactive, PNC inhibitor -93 and LMNA splice mod inactive.
`O=C(NCc1ccncc1)/C(=C\c1ccc(F)cc1)NC(=O)c1ccccc1` gave PNC inhibitor inactive and LMNA splice mod inconclusive.
For COc1ccc(NC(=S)Nc2ccc(Oc3ccccc3)cc2)cc1 the results were IMPase inh inactive, PNC inhibitor inactive and LMNA splice mod inconclusive.
For C/C=C/COc1nc2c(c(=O)n(C)c(=O)n2C)n1C the results were IMPase inh inactive, PNC inhibitor -100 and LMNA splice mod inactive.
